This note sets out measurements from ChEMBL document CHEMBL4513156, “CO-ADD screening of NCPRI (Romania) compounds”.

In one assay the test system is Klebsiella pneumoniae. Conditions: Concentration 32 ug.mL-1; ASSAY_TEST Inhibition of Bacterial Growth; detection method Absorption (OD600); MEDIA CAMHB; plate type 384well; NBS; CORNING #3640; time 18 hr.
In a further assay the test system is Candida albicans. To be noted: 32 ug/mL.
In another assay the test system is Cryptococcus neoformans. To be noted: Concentration 32 ug.mL-1; ASSAY_TEST Inhibition of Fungal Growth; detection method Resazurin; Absorption (OD600-OD570); plate type 384well; NBS; CORNING #3640. Background: Alamar Blue is a resazurin reagent that responds to reducing activity.

Each structure is given as a SMILES string. Measured potencies and affinities stand elsewhere.

Usually Inhibition stands for the drop in the measured response relative to a control, in per cent. Consider `O=C(N/N=C1/C[C@@H]2[C@H](C1)[C@H](OC(=O)c1ccccc1)C[C@@H]2OC(=O)c1ccccc1)c1ccncc1`, for which the values for the Inhibition in the assay with Klebsiella pneumoniae, in the assay with Candida albicans and with Cryptococcus neoformans were 10.86%, 16.2% and -110.81%, respectively.

With `O=C(NNC(=O)c1cccc([N+](=O)[O-])c1C(=O)O)c1ccncc1`, the Inhibition in the assay with Klebsiella pneumoniae was 15.09%; in the assay on Candida albicans, 1.9%; in the assay on Cryptococcus neoformans, -5.54%.

Consider `O=C(N/N=C/CCCO)c1ccncc1`, for which the Inhibition with Klebsiella pneumoniae was 3.72%; with Candida albicans it was 0.75%; with Cryptococcus neoformans it was -50.92%.

In the case of `O=C(NNC(=O)c1ccc([N+](=O)[O-])cc1C(=O)O)c1ccncc1`, the Inhibition in the assay with Klebsiella pneumoniae was 17.92%; in the assay with Candida albicans it was 3.64%; in the assay with Cryptococcus neoformans, -51.18%.

For `O=C(NN=CC[C@@H]1[C@@H](/C=C/[C@@H](O)CCc2ccccc2)[C@H](OC(=O)c2ccccc2)C[C@@H]1O)c1ccncc1`, the results for the Inhibition in the assay with Klebsiella pneumoniae, in the assay with Candida albicans and in the assay on Cryptococcus neoformans were 14.41%, 5.97% and -72.55%, respectively.

For the compound `O=C1C[C@@H]2[C@@H](C=NNC(=O)c3ccncc3)[C@@H](C[C@H]2Cl)O1`, the figures for the Inhibition in the assay on Klebsiella pneumoniae, in the assay with Candida albicans and in the assay on Cryptococcus neoformans were 20.62%, 2.47% and -98.94%, respectively.

With `COC(=O)C[C@H]1[C@H](/C=N\NC(=O)c2ccncc2)[C@@H](O[Si](C)(C)C(C)(C)C)C[C@@H]1Cl`, the Inhibition in the assay with Klebsiella pneumoniae was 21.45%; in the assay on Candida albicans it was 1.67%; in the assay on Cryptococcus neoformans, -101.31%.

For the compound `CC(C)(C)[Si](C)(C)OC[C@H]1[C@H](CC=NNC(=O)c2ccncc2)[C@H](O)C[C@@H]1O[Si](C)(C)C(C)(C)C`, the Inhibition in the assay on Klebsiella pneumoniae was 19.31%; in the assay on Candida albicans, 3.64%; in the assay on Cryptococcus neoformans, -64.37%.
